This is an account of results in PubChem BioAssay.

The nature of assay [1]: small molecules captured by biotinylated probe aFSTL3 – biochemical, small-molecule microarray, fluorescence 635/667, stem cell growth factor project, primary screen (AID 1064).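 Note: measures binding of the biotinylated anti-FSTL3 antibody to printed compounds.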 To be noted: higher = more signal.
Assay [2] in a line: binders from COS7 lysate, DM2A8 probe, primary screen, torsin A project, cell lysate, small-molecule microarray, fluorescence 635/667 (AID 1065). To be noted: higher = more signal, COS7 lysate expressing mutant human TOR1A.
Assay [3] in a line: small molecules captured by biotinylated probe aFGF2 – biochemical, small-molecule microarray, fluorescence 635/667, stem cell growth factor project, primary screen (AID 1067).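 Note: measures binding of biotinylated aFGF2 protein to printed compounds on slides; z-score merges feature fluorescence and signal-to-noise across triplicate slides.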 To be noted: higher = more signal.
Assay [4] can be described thus: small molecules captured by biotinylated probe aFGF10 – biochemical, small-molecule microarray, fluorescence 635/667, stem cell growth factor project, primary screen (AID 1071).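 Note: score merges 667 nm spot intensity and signal to noise from triplicate slides.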 To be noted: higher = more signal.
For assay [5], the target named is Neurogenic locus notch homolog protein 2 (Homo sapiens) (UniProt Q04721). Kind of assay: small molecules binding Notch2 protein – biochemical, small-molecule microarray, 635 nm fluorescence, stem cell growth factors, primary screen (AID 1073). To be noted: higher = more signal.
Neurogenic locus notch homolog protein 2 (Homo sapiens), sequence (Q04721 whole entry, looked up, canonical isoform): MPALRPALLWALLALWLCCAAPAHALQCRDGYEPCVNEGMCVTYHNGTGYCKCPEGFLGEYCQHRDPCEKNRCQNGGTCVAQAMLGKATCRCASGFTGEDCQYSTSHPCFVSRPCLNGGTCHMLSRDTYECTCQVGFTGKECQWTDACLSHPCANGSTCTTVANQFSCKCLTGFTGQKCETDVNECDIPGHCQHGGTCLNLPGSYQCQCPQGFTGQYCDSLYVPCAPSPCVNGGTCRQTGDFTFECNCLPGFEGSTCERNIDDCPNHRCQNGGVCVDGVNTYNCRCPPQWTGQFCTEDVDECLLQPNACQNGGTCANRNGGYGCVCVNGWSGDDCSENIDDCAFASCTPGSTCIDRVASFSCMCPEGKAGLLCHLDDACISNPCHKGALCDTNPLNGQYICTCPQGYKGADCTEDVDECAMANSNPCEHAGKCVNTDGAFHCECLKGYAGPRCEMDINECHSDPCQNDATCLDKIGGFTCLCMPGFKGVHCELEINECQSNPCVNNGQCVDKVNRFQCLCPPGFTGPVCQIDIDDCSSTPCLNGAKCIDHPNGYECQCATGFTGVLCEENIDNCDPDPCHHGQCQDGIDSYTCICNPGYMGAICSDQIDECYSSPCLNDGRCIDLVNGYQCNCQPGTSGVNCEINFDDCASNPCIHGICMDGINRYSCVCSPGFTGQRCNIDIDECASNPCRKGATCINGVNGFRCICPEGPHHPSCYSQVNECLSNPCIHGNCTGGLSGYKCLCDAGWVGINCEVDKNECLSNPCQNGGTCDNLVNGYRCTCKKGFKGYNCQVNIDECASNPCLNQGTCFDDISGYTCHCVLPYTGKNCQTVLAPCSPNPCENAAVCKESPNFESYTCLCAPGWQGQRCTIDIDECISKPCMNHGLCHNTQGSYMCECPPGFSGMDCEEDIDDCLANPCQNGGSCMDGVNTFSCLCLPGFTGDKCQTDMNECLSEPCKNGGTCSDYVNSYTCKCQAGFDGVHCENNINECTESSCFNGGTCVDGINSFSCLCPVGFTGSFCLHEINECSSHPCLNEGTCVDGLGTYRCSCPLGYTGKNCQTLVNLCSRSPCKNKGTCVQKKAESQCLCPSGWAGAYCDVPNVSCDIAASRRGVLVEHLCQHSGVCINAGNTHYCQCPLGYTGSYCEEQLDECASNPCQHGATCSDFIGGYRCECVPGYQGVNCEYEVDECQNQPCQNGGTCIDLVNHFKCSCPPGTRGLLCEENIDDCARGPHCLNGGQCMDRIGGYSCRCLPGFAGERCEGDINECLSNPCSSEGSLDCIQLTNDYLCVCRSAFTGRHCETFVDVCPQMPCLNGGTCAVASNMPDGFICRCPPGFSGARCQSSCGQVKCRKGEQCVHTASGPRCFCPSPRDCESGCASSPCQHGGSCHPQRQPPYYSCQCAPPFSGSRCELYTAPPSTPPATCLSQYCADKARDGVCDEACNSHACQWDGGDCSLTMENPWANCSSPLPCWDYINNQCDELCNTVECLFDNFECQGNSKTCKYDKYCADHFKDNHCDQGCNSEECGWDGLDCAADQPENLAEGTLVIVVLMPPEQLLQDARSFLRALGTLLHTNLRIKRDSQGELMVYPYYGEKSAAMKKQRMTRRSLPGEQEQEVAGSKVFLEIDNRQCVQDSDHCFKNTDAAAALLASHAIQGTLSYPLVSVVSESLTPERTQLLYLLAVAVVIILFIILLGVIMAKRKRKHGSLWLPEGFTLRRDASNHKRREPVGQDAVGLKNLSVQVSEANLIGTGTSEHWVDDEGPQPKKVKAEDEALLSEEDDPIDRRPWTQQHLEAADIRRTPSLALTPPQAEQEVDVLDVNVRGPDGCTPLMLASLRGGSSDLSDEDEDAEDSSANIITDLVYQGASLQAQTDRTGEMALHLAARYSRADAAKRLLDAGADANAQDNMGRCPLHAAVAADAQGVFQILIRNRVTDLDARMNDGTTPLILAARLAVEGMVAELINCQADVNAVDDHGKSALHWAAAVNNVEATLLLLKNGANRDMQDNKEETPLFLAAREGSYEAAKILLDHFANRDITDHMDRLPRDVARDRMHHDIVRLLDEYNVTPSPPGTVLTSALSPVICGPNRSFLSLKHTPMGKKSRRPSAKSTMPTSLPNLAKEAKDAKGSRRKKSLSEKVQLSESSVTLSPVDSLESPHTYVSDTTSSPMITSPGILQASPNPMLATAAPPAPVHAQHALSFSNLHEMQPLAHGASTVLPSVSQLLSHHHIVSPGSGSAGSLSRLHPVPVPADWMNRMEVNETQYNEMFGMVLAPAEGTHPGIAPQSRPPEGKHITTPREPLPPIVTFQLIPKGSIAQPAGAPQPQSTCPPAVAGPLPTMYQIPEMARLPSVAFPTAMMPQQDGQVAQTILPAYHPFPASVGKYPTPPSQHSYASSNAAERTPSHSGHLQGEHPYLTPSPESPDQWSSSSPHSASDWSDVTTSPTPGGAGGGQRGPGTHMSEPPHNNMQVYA
Assay [6] addresses Pro-neuregulin-1, membrane-bound isoform (Homo sapiens) (UniProt Q02297). In words: small molecules binding neuregulin-1 protein – biochemical, small-molecule microarray, fluorescence 635/667, psychiatric disease protein project, primary screen (AID 1075).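 Note: score combines 667 nm spot fluorescence with signal to noise.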 To be noted: NRG1 binding, 635 nm fluorescence, higher = more signal.
Assay [7] relates to Neuregulin-1 EGF-like domain. In words: small molecules binding NRG1 EGF domain – biochemical, small-molecule microarray, 635 nm fluorescence, primary screen (AID 1081).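 Note: binding of the protein to compounds printed on small-molecule microarray slides.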 To be noted: higher = more signal.
A short description of assay [8]: FRG1 expression reporter modulators in myotubes – cell-based, C2C12 myotubes, firefly/Renilla luciferase, luminescence, FRG1 inhibition for FSHD, primary screen (AID 1084). To be noted: FRG1 promoter luciferase, higher = more signal, called active from +8 up or from −8 down.
A short description of assay [9]: small molecules captured by biotinylated probe aFST – biochemical, small-molecule microarray, fluorescence 635/667, stem cell growth factor project, primary screen (AID 1086).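 Note: score merges 667 nm fluorescence with signal-to-noise of each printed compound spot.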 To be noted: higher = more signal.
Assay [10] is described as follows: binders of probe aHhip on microarray, primary screen, stem cell growth factor project, biochemical, small-molecule microarray, fluorescence 635/667 (AID 1087).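 Note: score merges spot fluorescence at 667nm with spot signal to noise ratio.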 To be noted: higher = more signal.
In assay [11] the test system is PRMT1 (protein arginine N-methyltransferase 1). In words: small molecules binding arginine methyltransferase PRMT1 – biochemical, small-molecule microarray, 635 nm fluorescence, primary screen (AID 1088).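 Note: binding of Prmt1 protein to compounds spotted on small-molecule microarray slides.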 To be noted: higher = more signal.
Assay [12] can be described thus: growth effects on S. cerevisiae YJM789 – YJM789 clinical isolate, OD600, 24 h, basal, primary screen (AID 1089).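 Note: growth of clinical yeast isolate S. cerevisiae YJM 789 seeded 1000 cells per well; test concentration not given here.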 To be noted: higher = more signal, called active from +8 up or from −8 down.
Assay [13] in a line: S. pombe growth modifiers, basal conditions – strain 972, OD600, 24 h, no modulator, primary screen (AID 1090).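 Note: basal condition with compound alone and no growth modifier present; test concentration not given here.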 To be noted: S. pombe 972 growth, higher = more signal, called active from +8 up or from −8 down.
The nature of assay [14]: budding yeast growth modifiers under rapamycin – strain BY4716, OD600, 96 h, primary screen (AID 1091). Note: test concentration not given here. To be noted: S. cerevisiae BY4716 + rapamycin, higher = more signal, called active from +8 up or from −8 down.
Assay [15] concerns the target Torsin-1A-interacting protein 2 (Homo sapiens) (UniProt Q8NFQ8). In words: small molecules binding lysate-expressed LULL1 – cell lysate, human LULL1 lysate, 635/667 nm fluorescence, primary screen (AID 1092).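 Note: probe is lysate of COS7 cells overexpressing human LULL1; score merges per-feature 667 nm fluorescence with signal-to-noise.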 To be noted: small-molecule microarray, hLULL1 lysate binding, 635 nm fluorescence; higher = more signal.
Assay [16] is described as follows: optical density change of DRC41 E. coli – strain DRC41, OD650, 24 h, E. coli filamentation project, primary screen (AID 1093).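 Note: MC1000 strain lacking acrAB efflux and sulA so SOS filamentation is blocked; test concentration not given here.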 To be noted: E. coli DRC41 growth, higher = more signal, called active from +8 up or from −8 down.
Assay [17] is described as follows: probe aLefty2 binding to arrayed compounds – biochemical, biotinylated probe, 635/667 nm fluorescence, primary screen (AID 1094).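 Note: score merges spot fluorescence near 667 nm with spot signal-to-noise ratio.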 To be noted: small-molecule microarray, higher = more signal.
For assay [18], the system named is Noggin (protein binding on small-molecule microarray). Kind of assay: small molecules binding Noggin protein – biochemical, 635/667 nm fluorescence, primary screen (AID 1095).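 Note: score merges 667 nm feature fluorescence with signal to noise over triplicate slides.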 To be noted: 635 nm fluorescence, higher = more signal.
Assay [19] concerns the target Neurogenic locus notch homolog protein 3 (Homo sapiens) (UniProt Q9UM47). In words: small molecules binding NOTCH3 protein – biochemical, 635/667 nm fluorescence, primary screen (AID 1096). To be noted: small-molecule microarray, 635 nm fluorescence, higher = more signal.
Assay [20] in a line: probe aEGFR binding to arrayed compounds – biochemical, biotinylated probe, 635/667 nm fluorescence, primary screen (AID 1097).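 Note: probe is a biotinylated anti-EGFR antibody binding compounds printed on slides; score combines fluorescence near 667 nm and signal to noise of each spot.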 To be noted: small-molecule microarray, higher = more signal.

Calls of active or inactive are those of the source.

Torsin-1A-interacting protein 2 (Homo sapiens), sequence (Q8NFQ8 whole entry, looked up): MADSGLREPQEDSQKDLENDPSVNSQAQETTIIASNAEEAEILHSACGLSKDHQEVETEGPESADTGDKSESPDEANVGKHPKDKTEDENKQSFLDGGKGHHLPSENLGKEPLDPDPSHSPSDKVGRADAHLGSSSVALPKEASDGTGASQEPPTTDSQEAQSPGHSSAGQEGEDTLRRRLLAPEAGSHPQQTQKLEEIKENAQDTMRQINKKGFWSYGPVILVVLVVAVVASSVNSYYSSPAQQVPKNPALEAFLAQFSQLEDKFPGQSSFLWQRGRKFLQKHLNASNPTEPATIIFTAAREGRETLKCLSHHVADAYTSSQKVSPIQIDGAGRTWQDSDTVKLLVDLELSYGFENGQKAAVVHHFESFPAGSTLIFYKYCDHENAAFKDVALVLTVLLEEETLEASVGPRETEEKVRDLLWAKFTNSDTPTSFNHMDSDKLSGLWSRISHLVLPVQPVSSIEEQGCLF
Pro-neuregulin-1, membrane-bound isoform (Homo sapiens), sequence (Q02297 whole entry, looked up, the tested form may be a part, canonical isoform): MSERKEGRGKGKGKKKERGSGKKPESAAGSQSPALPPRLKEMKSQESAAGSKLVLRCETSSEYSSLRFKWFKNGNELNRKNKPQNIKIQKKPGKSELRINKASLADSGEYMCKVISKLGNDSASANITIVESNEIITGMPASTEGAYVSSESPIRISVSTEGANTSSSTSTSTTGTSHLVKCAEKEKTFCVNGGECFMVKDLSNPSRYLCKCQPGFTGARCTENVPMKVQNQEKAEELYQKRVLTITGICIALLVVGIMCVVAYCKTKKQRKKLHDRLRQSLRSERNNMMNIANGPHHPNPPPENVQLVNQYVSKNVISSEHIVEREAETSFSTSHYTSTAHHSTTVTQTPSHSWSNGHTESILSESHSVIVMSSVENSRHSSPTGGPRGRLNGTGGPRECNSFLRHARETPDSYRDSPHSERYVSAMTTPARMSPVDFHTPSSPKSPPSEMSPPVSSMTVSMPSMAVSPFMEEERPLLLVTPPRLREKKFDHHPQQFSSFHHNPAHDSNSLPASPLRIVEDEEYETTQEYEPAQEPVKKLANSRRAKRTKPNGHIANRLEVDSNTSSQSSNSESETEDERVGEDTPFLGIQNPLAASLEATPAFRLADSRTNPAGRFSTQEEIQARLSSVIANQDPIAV

Regarding `CO[C@H]1O[C@H](CO)[C@@H](OC(=O)Nc2ccccc2)[C@H](OC(=O)Nc2ccccc2)[C@@H]1OC(=O)Nc1ccccc1`, the composite z-score in assay [1] was -0.29; in [2], 0.692; in [3] it was 0.205; in [4], 0.784; in assay [5], 1.3; in [6] it was 1.45. Also, the composite z-score was 1.37 in assay [7]; 1.05 in assay [9]; -0.546 in assay [10]; 1.53 in assay [11]; 3.66 in assay [15]; 0.232 in assay [17]. The composite z-score in assay [18] was 1.38; in [19], 1.06; in assay [20] it was 0.138. The z-score was 1.89 (inactive) in [8]; 1.24 (inactive) in [12]; 0.975 (inactive) in assay [13]; 3.37 (inactive) in [14]; -0.0493 (inactive) in assay [16].

With `CC(C)[Si](C#Cc1ccc(Oc2ccccc2)cc1)(O[Si](C#Cc1ccc(Oc2ccccc2)cc1)(C(C)C)C(C)C)C(C)C`, the composite z-score in [1] is -0.496; in assay [2], 0.253; in assay [3], -0.133; in assay [4] it was 0.967; in assay [5], 0.766; in [6], -0.0929. The composite z-score in [7] is 0.664; in assay [9] it was -0.0273; in assay [10], -0.0994; in assay [11], 0.578; in [15] it was 0.981; in assay [17], -0.192. Moreover, the composite z-score in assay [18] is 0.267; in assay [19], -0.0319; in assay [20], 0.0746. The z-score in assay [8] was -0.421 (inactive); in [12], 1.8 (inactive); in [13] it was 0.267 (inactive); in assay [14], 4.06 (inactive); in [16] it was 1.06 (inactive).

Consider `CO[C@H]1O[C@H](CO)[C@@H](OC(=O)Nc2cccc(F)c2)[C@H](OC(=O)Nc2ccccc2)[C@@H]1OC(=O)Nc1ccccc1`, for which the composite z-score was -0.139 in [1]; 0.995 in [2]; 0.185 in assay [3]; 1.17 in assay [4]; 1.51 in [5]; 1.51 in assay [6]. In addition, the composite z-score in assay [7] is 1.19; in assay [9], 0.7; in assay [10], -0.137; in assay [11] it was 1.53; in assay [15], 3.12; in assay [17] it was 0.182. Further, the composite z-score in assay [18] is 0.286; in assay [19], 1.09; in [20], 0.181. For the same molecule, the z-score in [8] is 1.17 (inactive); in assay [12], 0.347 (inactive); in [13] it was 1.32 (inactive); in assay [14] it was 14.4 (active); in assay [16] it was -0.621 (inactive).

In the case of `COc1cc2c(cc1OC)CN(C(=O)[C@@H]1[C@H]3C(=O)O[C@H](c4ccccc4)[C@H](c4ccccc4)N3[C@H](c3ccccc3OCCO)[C@@]13C(=O)Nc1ccc(C#CCCO)cc13)CC2`, the composite z-score is 0.718 in assay [1]; 0.531 in assay [2]; -0.152 in assay [3]; 0.671 in assay [4]; 0.626 in assay [5]; 0.86 in [6]. In addition, the composite z-score was 1.23 in assay [7]; 1.25 in assay [9]; 0.0458 in [10]; 1.56 in [11]; 3.02 in assay [15]; -0.108 in [17]. Moreover, the figures for the composite z-score in assay [18], in assay [19] and in assay [20] were 0.772, 1.08 and -0.0624, respectively. In addition, the z-score in [8] is 0.876 (inactive); in [12], 1.47 (inactive); in assay [13], -1.3 (inactive); in [14], 2.22 (inactive); in [16] it was 1.15 (inactive).

As for `O=C1O[C@H](c2ccccc2)[C@H](c2ccccc2)N2[C@H]1[C@@H](C(=O)N1CCCCCCC1)[C@]1(C(=O)Nc3ccc(C#CC4=CCCCC4)cc31)[C@H]2c1ccc(OCCO)cc1`, the composite z-score in assay [1] was 3.55; in [2], 2.01; in assay [3], 0.917; in [4] it was 0.965; in [5], 1.6; in [6] it was 2.38. The composite z-score was 1.3 in assay [7]; 3.36 in assay [9]; 3.42 in [10]; 1.53 in [11]; 3.7 in assay [15]; 1.72 in [17]. The composite z-score was 1.72 in [18], 1.02 in [19] and 1.07 in assay [20]. Moreover, the z-score is 0.677 (inactive) in [8]; 0.42 (inactive) in assay [12]; -2.08 (inactive) in assay [13]; 2.79 (inactive) in assay [14]; 2.64 (inactive) in assay [16].
